Assay results reported in PubChem BioAssay (NCATS).
Inconclusive results are not listed. Entries that show only a call come without a potency. Calls of active or inactive are those of the source. Calls follow the shape of the dose curve; as a rule, active = well fitted curve in the direction sought with a large enough effect; inconclusive = small, poorly fitted or top-dose-only effect, or another doubt; inactive = no such curve, though single readings can be large; an effect the other way counts as inactive or inconclusive.

Assay: qHTS Assay for Identification of Small Molecule Agonists for Thrombopoietin (TPO) Signaling Pathway (AID 917)
Details: TPO signaling pathway reporter cells, agonist qHTS; series mostly up to 38.5 µM
In short: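 Luminescence from a Glycoprotein IIb promoter–driven luciferase reporter served as read-out in murine Ba/F3 cells carrying the human TPO receptor. Cells, deprived of IL-3 overnight, received compounds with 26 pM TPO and were incubated 24 hrs at 37 C.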
Potency is read from the fitted curve at half-maximal effect.

| SMILES | Potency |
| --- | --- |
| CCS(=O)(=O)Nc1cccc(C(=C2CCCCC2)c2cnc[nH]2)c1 | inactive |
| O=C1C=CC(=O)C=C1 | inactive |
| CN(N=O)c1ccc(O)c(O)c1 | inactive |
| O=[N+]([O-])c1cc(O)c(O)c([N+](=O)[O-])c1 | inactive |
| COc1ccc2[nH]cc(CCN)c2c1 | inactive |
| CCCN(CCC)C1Cc2cc(OC)c(OC)cc2C1 | inactive |
| NNC(=O)c1ccc(O)cc1 | inactive |
| CCCN(CCC)CCc1c[nH]c2ccc(C(N)=O)cc12 | inactive |
| CCCn1c(C)c(C(=O)c2ccc3ccccc3c2)c2ccccc21 | 10 µM (active) |

Assay: qHTS Assay for Identification of Small Molecule Antagonists for Thrombopoietin (TPO) Signaling Pathway (AID 918); also: nearly all actives have a fitted effect of over 60% in size
Details: TPO-dependent cell signaling reporter, antagonist mode
In short: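 Murine Ba/F3 cells stably expressing human TPO receptor and a Glycoprotein IIb promoter–luciferase reporter were IL-3-starved overnight, treated with compounds plus TPO (26 pM final, its EC50) for 24 hrs at 37 C, then read by luminescence.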

| SMILES | Potency |
| --- | --- |
| COc1ccc2c(c1)/C(=C/c1cnc[nH]1)C(=O)N2 | 10 µM (active) |
| C[N+]1(C)[C@@H]2CC[C@H]1CC(OC(=O)c1c[nH]c3ccccc13)C2 (some centres undefined) | 10 µM (active) |
| c1ccc2c(c1)[I+]c1ccccc1-2 | 0.0398 µM (active) |
| CC(C)(C)c1cc(C=C(C#N)C#N)cc(C(C)(C)C)c1O | 1.58 µM (active) |
| Cc1c2ccncc2c(C)c2c1[nH]c1ccccc12 | 10 µM (active) |
